The entries come from a sample that favours hits as a whole.
Pf Dd2 inh – qHTS Primary assay for Inhibitors of Plasmodium falciparum Dd2 growth in vitro; P. falciparum Dd2 growth, SYBR Green, 72 h; Potency, µM (doses to about 28.9 µM), for inactives: at the top dose activity, negative = inhibition, hits mostly inhibitors; 120,000 tested, 4.3% active; active = well fitted inhibition curve with a large enough effect;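 note: plate controls were DMSO vehicle for no effect and reference drug for full effect; nearly all actives have a fitted effect of over 65% in size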
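Readout: SYBR Green fluorescence, 485 nm excitation, 535 nm emission, after ~16 h lysis at 37C. Before that, Dd2-infected red cells (2.5% hematocrit) grew 72 h with compound, 29 uM top final concentration.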
Numbers without * were called inactive; i = inactive; [ ] = another dose, or the depositor's remark. Potency is the fitted concentration of half-maximal effect.

SMILES	Pf Dd2 inh
COC(=O)c1ccc2nc(CO[C@H]3CN(Cc4ccc5c(c4)OCO5)C[C@H]3F)[nH]c2c1	8.91µM*
Cc1ccc(-n2cc(CN3CCN4CCCC4C3)c(-c3cccc(C)c3)n2)cc1 (configuration not stated)	12.6µM*
CCCC(=O)N1CCC2(CC1)C(=O)N(C)c1ccccc12	44.4%
COCc1ccc(C(=O)N2CCN(CCO)CC(O)C2)cc1 (configuration not stated)	-3.5%
Cc1cnc(CCNS(=O)(=O)c2ccc(C#N)cc2)n1C1CC1	-13.4%
Cc1ccc(-n2nc3c(N4CCC(C(=O)NC(C)C)CC4)nnc(C)c3c2C)cc1	55.0%[5.79 µM]
CC(NC(=O)CN1C(=O)COc2ccc(C(=O)COc3ccc(F)cc3F)cc21)c1ccccc1 (configuration not stated)	i
FC(F)(F)CN1C2CCC1CN(c1nnc(Cl)c3ccccc13)C2	0.708µM*
Fc1cccc(-c2nnn3c2nc(NCc2ccc4c(c2)OCO4)c2ccccc23)c1	7.9%
Cc1nnc2n1CCC(N(C)C(=O)c1ccc3c(c1)OCO3)CC2 (configuration not stated)	2.1%
O=C(c1ccccc1OCC1CCCN(Cc2ccc(F)cc2Cl)C1)N1CCOCC1 (configuration not stated)	i
CC(C)CC(=O)Nc1ccc2c(c1)CCC(=O)N2CC(C)C	i
CN1CCCC2(C1)CN(Cc1cccnc1)c1ccc(C(=O)NCc3cccs3)cc12 (configuration not stated)	-7.6%[44.1 µM]
CN1CCCN(S(=O)(=O)c2ccccc2F)c2ccccc21	-26.5%
CC(=O)N1Cc2ccccc2CC2(CCCCN2CC2CCOCC2)C1 (configuration not stated)	-16.5%
COc1ccc(C2(C(=O)N3CC(CO)C4(CCNCC4)C3)CCCCC2)cc1 (configuration not stated)	-20.1%
COCCN1CC(CO)C2(CCN(C(=O)Cc3ccccc3C)CC2)C1 (configuration not stated)	5.0%
CCCC(=O)N1Cc2ccccc2CC2(CCCCN2Cc2ccncc2)C1 (configuration not stated)	8.91µM*
Cc1cccc(NC(=O)C2CC(=O)Nc3ncnn32)c1 (configuration not stated)	-4.8%
CN1C(=O)C2(CCN(Cc3ccsc3)C2)c2ccccc21 (configuration not stated)	5.62µM*
COC(=O)CO[C@@H]1CO[C@H]2[C@@H]1OC[C@@H]2NS(=O)(=O)c1cccc2cccnc12	8.9%[44.1 µM]
N#Cc1cccc(-c2cn3c(n2)N(C(=O)c2cccnc2)CCC3)c1	i
Cc1ccc(-c2nc3c(c(SCC(=O)N(C)c4ccccc4)n2)Cc2c(CO)cnc(C)c2O3)cc1	5.62µM*
O=C1Nc2ccccc2CN(Cc2ccc(C(F)(F)F)cc2)C12CCNCC2	6.31µM*
O=C(O)C[C@@H]1CCN(C(=O)C2CCCC2)C[C@@H]1CC1=NCCc2cc(F)ccc21	-3.6%[44.1 µM]
SMILES	Pf Dd2 inh
COc1ccc(Cl)cc1NC(=O)Cn1c(-c2ccccc2)nc(C)c(CCO)c1=O	i
Cc1ccc(C(=O)Nc2cc(-c3cn4cccnc4n3)ccc2C)cc1C	-6.0%
CCc1c(C)sc2c1CCN(C(=O)Nc1ccccc1C(=O)OC)C2c1ccc(OC)cc1 (configuration not stated)	-8.4%
Cc1cc(NC(=O)Cn2c(-c3cccc(Cl)c3)nc(C)c(CCO)c2=O)no1	-19.4%
CN(C)CCC(=O)N1Cc2ccccc2CC2(CCCCN2CC2CCOCC2)C1 (configuration not stated)	-29.7%
COC(=O)CN(C)Cc1cn(-c2ccc(C)cc2)nc1-c1cccc(C)c1	-11.5%
COc1ccc2nc(N(Cc3cccnc3)C(=O)CCc3ccccc3)sc2c1	1µM*
Cn1nc(-c2ccc3ccccc3c2)cc1[C@H]1CN2CC[C@H]1C[C@@H]2COC(=O)Nc1cccc(C(F)(F)F)c1	21.0%
CCOc1ccc(N2C(=O)N(Cc3ccc(C)cc3C)c3ccccc3S2(=O)=O)cc1	10µM*
CCC(CC)c1cc([C@H]2CN3CC[C@H]2C[C@@H]3CNC(C)=O)nc(-c2ccncc2)n1	2µM*
Cc1ccc(C)c(C(=O)N2CC(C(=O)NC3CCCCC3)C3(CCOCC3)C2)c1 (configuration not stated)	2.4%
CN1c2cc(C(=O)Nc3ccc(OC(F)(F)F)cc3)ccc2C(=O)N2CCCC21 (configuration not stated)	i
CCc1c(C)sc2c1CCN(Cc1cccc(OC)c1)C2c1ccccc1 (configuration not stated)	7.94µM*
COCCCNC(=O)C(NC(=O)c1ccccc1C)C1CCN(C(=O)c2cccs2)CC1 (configuration not stated)	-21.5%
CC(=O)c1ccc(NC(=O)OC[C@H]2C[C@@H]3CCN2C[C@@H]3c2cc(-c3cccs3)nn2C)cc1	-25.0%
CCC(CC)c1cc([C@H]2CN3CC[C@H]2C[C@@H]3CO)nc(-c2ccncc2)n1	7.08µM*
O=C1COCC2(CN1Cc1cccc(OC(F)(F)F)c1)CN(c1ccccc1F)C2	2.51µM*
COc1ccccc1Nc1ccnc(N2CC3CCC(C2)N3CC(F)(F)F)n1	-25.5%
O=C(COc1ccc(F)cc1)N1C[C@@H](CO)[C@H](c2ccncc2)C1	-3.7%
CN[C@@H](CC(C)C)C(=O)N[C@H]1C[C@@](O)(C(=O)N[C@H](Cc2c[nH]c3ccccc23)C(N)=O)C[C@@H](O)[C@@H]1O	14.5%
O=S(=O)(NCCc1noc(-c2ccccc2)n1)c1ccc(Cl)cc1	i
Cc1cc(C[C@@H]2COC[C@@H]2NC(=O)CCc2n[nH]c(C)n2)on1	-8.2%
O=C(C1CCCN(c2nc3ncccc3o2)C1)N1CCOCC1 (configuration not stated)	-8.9%[44.1 µM]
CC(C)CC(=O)N1CCCCCNC(=O)CC1c1ccccc1 (configuration not stated)	-13.9%
Cc1ccnc(N2CC3CCC(C2)N3CC(F)(F)F)c1[N+](=O)[O-]	6.1%
SMILES	Pf Dd2 inh
CNC(=O)C1(N2CCC[C@H]2C(=O)NCCc2ccccn2)CCCCC1	-1.2%[44.1 µM]
CCn1cc(-c2ccncc2)cc1C(=O)NCc1ccc(SC)cc1	i
Cc1nc(-c2ccccc2)cc([C@H]2CN3CC[C@H]2C[C@@H]3CNC(=O)N2CCOCC2)n1	i
CC(C)OCc1cc(CN2CCN(c3ccccc3)CC2)c(O)c2ncccc12	2.51µM*
O=C(O)c1cccc(-c2cccc(C(F)(F)F)c2)c1	5.0%[44.1 µM]
Cc1cc(N2CCN(CC3CCCCC3)C(CCO)C2)nc(N)n1 (configuration not stated)	-27.5%
CCOc1ccccc1NC(=O)C1CCN(C(=O)c2ncn3c2COC(c2ccc(F)cc2)C3)CC1 (configuration not stated)	-15.3%
Fc1ccccc1-c1noc(NCc2ccccc2)n1	-4.0%
COc1cc(C)ccc1OCCSc1nc(-c2cccc(C)c2)nc2cc(=O)[nH]n12	-1.1%
COc1ccc(-c2cn3cccnc3n2)cc1NC(=O)c1ccccc1C(F)(F)F	-6.9%
CCOc1ccc2ccccc2c1C(C(=O)O)N1CCN(CC2CC2)CC1 (configuration not stated)	-0.2%
Cc1cccc(NC(=O)CSc2nc3ccc(NC(=O)CCc4ccccc4)cc3s2)c1	11.1%
CCC1(N2CCN(C(=O)c3ccc(F)c(Cl)c3)CC2)CCN(S(C)(=O)=O)C1 (configuration not stated)	-15.1%
CN(Cc1ccccc1)c1ncc2c(n1)CC(C)(C)CC2NC1CCOCC1 (configuration not stated)	i
Cn1ccnc1CNC(=O)C[C@@H]1C[C@H]2O[C@H](CNC3CCC3)[C@@H](O)[C@H]2O1	23.0%[44.1 µM]
COc1ccc(N2CCN(C(=O)c3c(OC)cc(=O)n4c3CCCC4)CC2)cc1	i
CC(C)(C)c1noc(-c2nnn3c2COC(c2ccc(F)cc2)C3)n1 (configuration not stated)	i
